Pf Dd2 inh – inhibitors of Plasmodium falciparum Dd2 growth | P. falciparum Dd2 growth, SYBR Green, 72 h | Potency, µM (doses to about 28.9 µM), for the others: top-dose activity, negative = inhibition, hits mostly inhibitors | 120,000 compounds, 4.3% hits | AID 1347417; active means well fitted inhibition curve with a large enough effect;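 further: plate controls were DMSO vehicle for no effect and reference drug for full effect; nearly all actives have a fitted effect of over 65% in size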
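Infected erythrocytes (Dd2, 0.3% parasitemia, 2.5% hematocrit final) are added to compound in RPMI-1640/Albumax II medium, grown 72 h at 37C in low oxygen, then lysed with saponin/Triton-X containing SYBR Green and read by fluorescence.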
* hit, by the source's call; i = inactive; [ ] = another dose, or the depositor's remark. Shown is part of a subset that was picked to be rich in hits. Potency means the concentration at half of the fitted maximal effect.

SMILES	Pf Dd2 inh
O=C(C1COc2ccccc2O1)N(Cc1cccnc1)c1nc2ccc(Cl)cc2s1 (stereo not drawn)	i
c1ccc(-c2nnc3ccc(-c4ccoc4)nn23)nc1	3%[44.1 µM]
CC1(NC(=O)C2CC2)CN(Cc2nc(-c3cccc(F)c3)cs2)C1	-22%[44.1 µM]
COc1cccc(N2C(=O)N(Cc3ccc(C#N)cc3)c3ccccc3S2(=O)=O)c1	-16%
O=C(NCc1cccnc1)[C@@H]1C[C@@H](O)CN1C1CCN(C(=O)Cc2ccccc2)CC1	7%
COCCNC(=O)[C@@H]1C[C@@H](O)CN1C1CCN(C(=O)C2CCCC2)CC1	6%
O=S(=O)(c1cccnc1)N1CCC(c2nc(C3CC3)no2)C1 (stereo not drawn)	38%
CCn1c2c(c(=O)n1Cc1ccccc1)CCN(C(=O)c1cn[nH]c1)C2	33%[44.1 µM]
Cc1ccc(C2C=C(c3ccccc3)Nc3nc(NS(C)(=O)=O)nn32)cc1 (stereo not drawn)	107%[5.79 µM]
COc1ccc(CNC(=O)c2cc3n(n2)CC(c2ccc(Cl)cc2)OC3)cc1 (stereo not drawn)	-13%
Cc1noc(C)c1S(=O)(=O)N1CCC2(CC1)C(=O)N(C)c1ccccc12	3.5µM*
C[C@H](O)c1onc(-c2ccccc2)c1C(=O)NC1CCC1	-5%[44.1 µM]
CN1CCN(C(CN)C2CCCCC2)CC1 (stereo not drawn)	28µM*
Cc1cccc(CNC(=O)C2Cn3cccc3C(=O)N2Cc2ccccc2)c1 (stereo not drawn)	-52%
CS(=O)(=O)c1ncc(N(Cc2ccco2)Cc2ccco2)c(C(=O)Nc2ccccc2Br)n1	-19%
O=C(CC1CC1)N1CC(F)(F)C[C@H]1c1nc(-c2ccncc2)no1	9%
Cn1nc2n(c1=O)CCN(Cc1ccc3c(c1)CCO3)CC2	-9%
CCc1ccc2oc(-c3cccc(NC(=O)c4ccc(-c5cccc([N+](=O)[O-])c5)o4)c3)nc2c1	2µM*
CCCN1CCN(c2cc3c(cc2F)c(=O)c(S(=O)(=O)c2ccc(CC)cc2)cn3CC)CC1	10µM*
O=C(O)C(c1cccc2c1OCC2)N1CCCN(c2ncccn2)CC1 (stereo not drawn)	-18%
O=C(c1ccc(F)cc1)N1CCCC(n2cc(-c3nc(-c4ccccc4)no3)nn2)C1 (stereo not drawn)	-11%
COc1cc(OC)cc(C(=O)N2CCCN(C)c3ccccc32)c1	-14%
COc1cccc(-c2ccc(NC(=O)C3CCCN3Cc3cnn(C)c3)cc2)c1 (stereo not drawn)	-23%
COc1ccc(-c2cnnn2-c2ccc(NC(=O)c3ccc(S(=O)(=O)N(C)C)cc3)cc2)cc1	i
Cc1cc(Cl)ccc1S(=O)(=O)NCCn1c(C)cnc1C1CCC1	6.3µM*
SMILES	Pf Dd2 inh
Cc1nc(CC2CCN(C(=O)c3ccsc3)CC2)n[nH]1	2%
Cc1cccc(S(=O)(=O)c2cn(Cc3ccc(F)cc3)c3cc(N4CCOCC4)c(F)cc3c2=O)c1	6.3µM*
Cc1ccc2[nH]c(=O)c(CCC(=O)O)cc2c1	21%
Cc1ccc(C)c(CSc2ccc3nnc(CCNS(=O)(=O)c4ccccc4)n3n2)c1	-4%
O=S(=O)(c1ccccc1)c1nnn2c1nc(NC1CC1)c1ccccc12	-9%
COCCOC1CCN(S(=O)(=O)Cc2ccccc2F)CC1	13%
Fc1ccc(-c2cnc3n2C[C@H](CNCc2ccccc2Cl)OC3)cc1	-2%[44.1 µM]
CCOc1cc(C(=O)Nc2ccc3nc(N4CCN(C)CC4)cc(C)c3c2)cc(OCC)c1OCC	3.2µM*
O=C(COc1ccc(F)cc1)N1CC2CC(C1)[C@H]1CCCC(=O)N1C2 (stereo partly drawn)	-13%
CN(Cc1ccccc1)Cc1cn([C@H]2CO[C@H]3[C@@H]2OC[C@@H]3NCC2CCCCC2)nn1	-30%[44.1 µM]
Cn1cc(-c2cc(-c3ccncc3)c3cncn3c2)cn1	i
COc1ccccc1-c1nc(COC(=O)C2=CN(Cc3ccccc3)S(=O)(=O)N=C2C)no1	i
Cc1ccccc1CNC(=O)c1ccc(Cn2c(SCc3cccc(F)c3)nc3cccnc32)cc1	-16%
CCS(=O)(=O)N1CCC2(CC1)CN(C1CCC1)CC2COC (stereo not drawn)	-21%
COc1ccc(Cn2ccc3nc(C)c(C(=O)N4CCN(c5ccc(F)cc5)CC4)cc3c2=O)cc1	-4%
Cc1ccccc1-c1cc(-c2c(C)noc2C)c2cncn2c1	3.2µM*
Cc1nn(-c2ccc(F)cc2)c(Oc2ccc(F)cc2F)c1CCC(=O)NCc1ccco1	i
COCC(=O)N[C@H]1CCN2C(=O)N(c3ccc(OC(F)(F)F)cc3)C(=O)[C@@H]2C1	i
COC(=O)CNC(=O)c1nc(-c2ccsc2)c2cnccn12	-8%[44.1 µM]
COC(=O)c1sc(-c2ccccc2)cc1NC(=O)c1cccc(F)c1	i[5.79 µM]
COc1cccc(-c2cc(-c3ccncc3)c3cncn3c2)c1OC	10µM*
CNC(=O)CCn1ncc2cc(OC3CCc4cccc(-c5ccc(O)c(F)c5)c43)ccc21 (stereo not drawn)	i
COc1ccc(Cn2c(C(=O)O)c(CNCc3ccccc3F)c3ccc(OC)cc32)cc1	8.9µM*
FC(F)(F)c1ccccc1CN1CCC2(CC1)CC(c1ccccc1)=NO2	i
O=Cc1ccc(N2CCN(C(=O)c3ccc4c(c3)OCO4)CC2=O)cc1	10%
SMILES	Pf Dd2 inh
CCn1ccc(C(=O)N2CC(N(C3CCOCC3)S(C)(=O)=O)C2)n1	15%
O=C(c1ccc(Cl)cc1)N1CC2(CCCN2Cc2ccc(Cl)cc2)Cc2ccccc21 (stereo not drawn)	10µM*
CCNCc1ccc(-c2ccc(Cl)cc2)o1	13µM*
COCC(=O)N1CCCC(C(=O)N2CCC(OCc3ccccc3)CC2)C1 (stereo not drawn)	-9%
COCCNC(=O)[C@@H]1C[C@H](Oc2ccccc2)CN1C(=O)Nc1ccc2c(c1)OCCO2	31%
COc1ccc(C(=O)N2CCC3(CC2)CC(O)CCO3)cc1 (stereo not drawn)	28%
Cc1oc(-c2ccccc2F)nc1CSCC(=O)N1CCN(c2ccccc2)CC1	-15%
CCCCS(=O)(=O)N1CCn2nc(C(O)c3nccn3C)cc2C1 (stereo not drawn)	2%
FC(F)(F)CN1C2CCC1CN(c1ccc(C(F)(F)F)cn1)C2	27%
COc1ccc(CC(=O)Nc2sc3c(c2C(=O)Nc2ccc(C)cc2)CCCCC3)cc1	-23%
COc1cccc(-c2cc(C3CCN(C(=O)Nc4ccccc4F)CC3)[nH]n2)c1	-4%
Cc1ccc(N(C)S(=O)(=O)c2ccc3[nH]c4c(c3c2)CCCC4)cc1	-17%
COc1cc(Nc2nc(-c3ccccc3)no2)cc(OC)c1OC	-4%
CN(C)CCNC(=O)c1cc(-c2ccc(F)cc2)cc2ncn(C)c12	i
COC(=O)[C@@H]1Cc2ncn(Cc3ccc(OC)cc3)c2CN1C(=O)c1ccc(F)cc1	-40%[44.1 µM]

Assay outcomes: PubChem, National Center for Advancing Translational Sciences (NCATS)
